We go through 14 compounds from PubChem BioAssay (NCATS).

Results filed as inconclusive are left out. Activity calls are given as the source filed them. Unless noted, the call rests on the fitted dose curve; in most records, active means well fitted curve in the direction sought with a large enough effect; inconclusive means small, poorly fitted or top-dose-only effect, or another doubt; inactive means no such curve, though single readings can be large; an effect the other way counts as inactive or inconclusive.

Test [1] concerns the target Cytochrome P450 2D6 (Homo sapiens) (UniProt P10635). Briefly: Cytochrome P450 family 2 subfamily D member 6 (CYP2D6) small molecule antagonists: luciferase biochemical (cell-free) qHTS assay (AID 1645840; active means well fitted curve in the direction sought with a large enough effect in the repeat runs; an effect the other way counts as inactive or inconclusive; further: nearly all actives have a fitted effect of over 55% in size; further: potency means the concentration at half of the fitted maximal effect; on activity change, negative = inhibition: on the % scale 0 is the no-effect control and ±100 the full control effect). In a few lines:
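P450-Glo CYP2D6 system: proluciferin substrate converted by enzyme to luciferin, read by luminescence proportional to activity. Enzyme-substrate mix with compound 10 min at room temperature, then NADPH regeneration 1 h before detection reagent.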
For orientation: In qHTS, concentration-response curves come from the screen itself.

In test [2] the target is Cytochrome P450 2C9 (Homo sapiens) (UniProt P11712). Briefly: Cytochrome P450 family 2 subfamily C member 9 (CYP2C9) small molecule antagonists: luciferase biochemical (cell-free) qHTS assay (AID 1645842; active means well fitted curve in the direction sought with a large enough effect in the repeat runs; an effect the other way counts as inactive or inconclusive; further: nearly all actives have a fitted effect of over 55% in size; further: potency means the concentration at half of the fitted maximal effect; on activity change, negative = inhibition: on the % scale 0 is the no-effect control and ±100 the full control effect). In a few lines: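 P450-Glo CYP2C9 system: proluciferin substrate with enzyme in mix containing 0.4% BSA, 10 min at room temperature, then NADPH regeneration solution added and incubated 1 h at 37C. Detection reagent stopped reaction; luminescence read after 20 min as RLU.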

For test [3], the target named is Cytochrome P450 3A4 (Homo sapiens) (UniProt P08684). Briefly: qHTS Assay for Inhibitors and Substrates of Cytochrome P450 3A4 (AID 884). Further: nearly all actives have a fitted effect of over 50% in size. Further: potency means the concentration at half of the fitted maximal effect. On activity change, negative = inhibition: on the % scale 0 is the no-effect control and ±100 the full control effect. In a few lines:
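Luminescent readout of luciferin produced by CYP3A4 (20 nM) dealkylation of Luciferin-PPXE, 25 uM (its KM). NADPH-driven reaction ran 60 min at RT after 10 min compound preincubation; data scaled to 57 uM ketoconazole as 100% inhibition.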

Test [4] in a line: Confirmation and Secondary Assay for Modulators of Hemoglobin Beta Chain Splicing at IVS2 654 locus (AID 910).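 Further: HeLa cells stably carrying EGFP split by mutant beta-globin IVS2-654 intron; per-well total GFP intensity by laser scanning cytometry after 2-day treatment; % of control where 0% means no effect.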 A digest of the protocol:
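Readout: per-well total peak green fluorescence (488 nm ex, 500–520 nm em) from objects 5–250 µm, reflecting correct splicing of an EGFP-654 reporter. Compounds were applied for 2 days at 37 °C to overnight-plated HeLa EGFP-654 cells; controls were DMSO and 500 nM IVS2-654 PNA.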

Test [5] is described as follows: Confirmation and Secondary Assay for Modulators of Hemoglobin Beta Chain Splicing at IVS2 705 locus (AID 930).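 Further: GFP fluorescence per well restored by corrected splicing of the IVS2-705 intron in EGFP.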 Further: potency means the concentration at half of the fitted maximal effect. A digest of the protocol:
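Fluorescence gain (488 nm laser, 500-520 nm PMT) reflects restored correct splicing of a mutant IVS2-705 intron inside EGFP in stably transfected HeLa cells after 2-day compound treatment.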

A short description of test [6]: qHTS Assay for Lipid Storage Modulators (AID 1519; calls by dose curve; on activity change, negative = inhibition: on the % scale 0 is the no-effect control and ±100 the full control effect). The settings on record: Drosophila S3 cells, BODIPY lipid droplet/cell ratio, laser cytometry, cells loaded with oleic acid. In a few lines:
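Cells seeded at 5,000 per well were treated with compounds over a concentration series and loaded with oleic acid (400 uM, as added). Lipid droplet fluorescence (488 nm excitation, 500-530 nm channel) was read by laser-scanning cytometry and normalized to 20 uM Triacsin C.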

Test [7] concerns the target Cytochrome P450 3A4 (Homo sapiens) (UniProt P08684). Briefly: qHTS Assay for Activators of Cytochrome P450 3A4 (AID 885). Further: nearly all actives have a fitted effect of over 65% in size. A digest of the protocol: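 Human CYP3A4 dealkylates Luciferin-PPXE to luciferin, which luciferase detection converts to light. Substrate was at its KM (25uM), buffer 200mM KPO4, reaction 60 min at RT.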
Test [8] has as its target Alpha-galactosidase (Coffea arabica) (UniProt Q42656). The experiment in a line: Counterscreen for Glucocerebrosidase Inhibitors: qHTS Assay for Coffee Bean alpha-Galactosidase at pH 4.5 (AID 957).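 Further: plate controls were enzyme alone for no effect and no enzyme for full effect.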 In a few lines:
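Fluorogenic read-out: 4-methylumbelliferone at Ex 365/Em 440 nm after NaOH/glycine stop (pH 10). Enzyme 2 nM, 4-MU-alpha-galactoside 80 uM, citrate buffer pH 4.5, 20 min RT; normalized to no-enzyme and enzyme controls.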

Test [9] has the same target. Briefly: Counterscreen for Glucocerebrosidase Inhibitors: qHTS Assay for Coffee Bean alpha-Galactosidase at pH 5.9 (AID 998).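 Further: plate controls were uninhibited enzyme for no effect and no-enzyme basal signal for full effect.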 In a few lines: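 Fluorogenic 4-MU substrate hydrolysis, 80 uM substrate and 2 nM coffee bean alpha-galactosidase, pH 5.9 citrate buffer, 20 min at room temperature, then NaOH/glycine stop. Titration 0.7 nM–77 uM, normalized to no-enzyme and enzyme controls, AC50 via Hill equation.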
(In general: Counterscreens check selectivity or assay interference.)

[10] abbreviates: measured here: cell count channel max response.
Setting [11] is: measured here: lipid channel max response.

Sequence of Cytochrome P450 3A4 (Homo sapiens) (P08684 whole entry, looked up): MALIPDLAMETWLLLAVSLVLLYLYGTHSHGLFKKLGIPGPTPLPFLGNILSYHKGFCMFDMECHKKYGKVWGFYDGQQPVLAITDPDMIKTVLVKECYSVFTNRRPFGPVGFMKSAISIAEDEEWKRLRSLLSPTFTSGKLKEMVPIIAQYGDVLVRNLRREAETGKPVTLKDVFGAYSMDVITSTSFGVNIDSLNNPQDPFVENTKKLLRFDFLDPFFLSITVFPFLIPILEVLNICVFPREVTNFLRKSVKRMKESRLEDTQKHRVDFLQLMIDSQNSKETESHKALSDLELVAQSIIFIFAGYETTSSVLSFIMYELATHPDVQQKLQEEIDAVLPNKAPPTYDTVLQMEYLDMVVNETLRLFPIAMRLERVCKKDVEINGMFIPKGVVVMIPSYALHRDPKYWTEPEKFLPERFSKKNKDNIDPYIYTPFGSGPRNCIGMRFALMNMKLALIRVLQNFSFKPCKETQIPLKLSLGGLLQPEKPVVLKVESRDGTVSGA
Sequence of Cytochrome P450 2C9 (Homo sapiens) (P11712 whole entry, looked up): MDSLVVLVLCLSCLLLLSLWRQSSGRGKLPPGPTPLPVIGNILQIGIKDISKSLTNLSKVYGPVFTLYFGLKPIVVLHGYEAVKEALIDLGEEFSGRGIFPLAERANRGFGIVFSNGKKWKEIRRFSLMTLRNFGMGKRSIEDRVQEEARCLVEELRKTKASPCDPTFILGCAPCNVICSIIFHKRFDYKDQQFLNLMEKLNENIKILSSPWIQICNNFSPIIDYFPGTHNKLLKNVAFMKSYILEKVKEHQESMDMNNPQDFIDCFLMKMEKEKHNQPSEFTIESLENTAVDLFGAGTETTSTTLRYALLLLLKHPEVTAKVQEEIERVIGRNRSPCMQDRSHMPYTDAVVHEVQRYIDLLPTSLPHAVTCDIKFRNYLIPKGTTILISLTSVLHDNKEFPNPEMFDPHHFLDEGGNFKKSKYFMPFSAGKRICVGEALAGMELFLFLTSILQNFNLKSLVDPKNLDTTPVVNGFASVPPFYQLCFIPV
Sequence of Cytochrome P450 2D6 (Homo sapiens) (P10635 whole entry, looked up): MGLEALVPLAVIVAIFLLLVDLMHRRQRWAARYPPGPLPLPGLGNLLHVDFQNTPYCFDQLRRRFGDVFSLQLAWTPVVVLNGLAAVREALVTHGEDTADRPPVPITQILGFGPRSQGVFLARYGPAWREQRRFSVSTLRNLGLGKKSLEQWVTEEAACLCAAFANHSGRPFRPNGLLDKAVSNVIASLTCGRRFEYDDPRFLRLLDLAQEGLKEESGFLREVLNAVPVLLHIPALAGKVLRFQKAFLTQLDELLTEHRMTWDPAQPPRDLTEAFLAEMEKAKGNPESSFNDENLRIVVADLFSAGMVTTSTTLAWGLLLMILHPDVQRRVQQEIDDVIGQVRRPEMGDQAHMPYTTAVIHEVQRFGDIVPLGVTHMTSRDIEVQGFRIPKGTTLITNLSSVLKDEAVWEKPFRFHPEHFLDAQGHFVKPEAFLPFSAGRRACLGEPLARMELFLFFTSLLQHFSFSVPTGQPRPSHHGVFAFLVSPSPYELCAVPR
Sequence of Alpha-galactosidase (Coffea arabica) (Q42656 whole entry, looked up): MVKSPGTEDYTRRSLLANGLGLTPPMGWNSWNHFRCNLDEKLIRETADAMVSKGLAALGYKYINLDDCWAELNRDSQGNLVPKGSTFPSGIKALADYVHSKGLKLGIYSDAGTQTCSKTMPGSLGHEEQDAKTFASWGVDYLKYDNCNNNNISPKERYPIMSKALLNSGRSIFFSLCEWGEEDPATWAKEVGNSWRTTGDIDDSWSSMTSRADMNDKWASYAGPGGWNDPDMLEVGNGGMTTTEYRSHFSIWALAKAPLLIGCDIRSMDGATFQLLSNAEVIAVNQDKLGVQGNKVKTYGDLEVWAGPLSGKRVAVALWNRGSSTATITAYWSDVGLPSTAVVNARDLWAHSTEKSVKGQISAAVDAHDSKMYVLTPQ

For the compound `CCN1CCN(C(c2ccc(Cl)cc2)c2ccc(Cl)cc2)CC1`, the Potency in test [1] is 952 nM (active). Further, the Potency result in test [2] was “inactive”.

Regarding `COC1=CC2C3Cc4ccc(OC)c(O)c4[C@]2(CCN3C)CC1=O` (stereo partly specified), the Potency entry in test [3], in [4] and in [5] was “inactive” each time. For the same compound, the activity change, negative = inhibition in [6] (at 57.5 µM (top of the series)) is 4.04% (inactive). Also, the max response is -5.63% in test [6] (setting [10]) and 0.618% in [6] (setting [11]).

Consider `COc1ccc2c(c1)[C@@]13CCCCC1[C@@H](C2)N(C)CC3` (stereo partly specified), for which the Potency result in [4] and in [5] was “inactive” each time. In addition, the activity change, negative = inhibition in test [6] (at 57.5 µM (top of the series)) was 7.37% (inactive). Also, the max response is 4.27% in test [6] (setting [10]) and 15.7% in test [6] (setting [11]).

As for `CC1OC(O[C@@H]2C(O)CC(O[C@@H]3C(O)C[C@@H](OC4CC[C@]5(C)[C@H](CC[C@H]6[C@@H]5CC[C@]5(C)C(C7=CC(=O)OC7)C(O)C[C@@]65O)C4)OC3C)OC2C)CC(O)C1O` (stereo partly specified), in test [3], the Potency entry is “inactive”. Moreover, the Potency in test [5] was 1 µM (active). In addition, the activity change, negative = inhibition in test [6] (at 57.5 µM (top of the series)) is 10.1% (inactive). Moreover, the max response is 12.5% in test [6] (setting [10]) and 20.2% in test [6] (setting [11]).

Consider `CC(=O)OC1CC[C@@]2(C)C3CC[C@]4(C)C(=O)CCC4C3CC[C@H]2C1` (stereo partly specified), for which the Potency entry in test [3], in test [4] and in [5] was “inactive” in each case. Moreover, in [6] (at 57.5 µM (top of the series)), the activity change, negative = inhibition was -0.903% (inactive). In addition, the max response in test [6] (setting [10]) was -8.94%; in [6] (setting [11]), -14.8%.

With `NC(=NCCCC(N)C(=O)O)N[N+](=O)[O-]` (stereo unspecified), the Potency result in [4] and in test [5] was “inactive” each time. For the same compound, in test [6] (at 57.5 µM (top of the series)), the activity change, negative = inhibition is 0.218% (inactive). Also, the max response in test [6] (setting [10]) is -5.56%; in test [6] (setting [11]), -2.81%.

As to `Cc1c(O)c(O)cc2c1CC=C1[C@]3(C)CC[C@]4(C)CC[C@@](C)(C(=O)O)CC4[C@]3(C)CC[C@]12C` (stereo partly specified), the Potency entry in test [3], in test [4] and in test [5] was “inactive” in each case. The activity change, negative = inhibition in test [6] (at 57.5 µM (top of the series)) is -4.4% (inactive). In addition, the max response was 19.2% in test [6] (setting [10]) and 14.7% in test [6] (setting [11]).

For `CCC(CO)NC(=O)C1C=C2c3cccc4[nH]cc(c34)CC2N(C)C1` (stereo unspecified), the Potency entry in [4] and in test [5] was “inactive” in each case. The activity change, negative = inhibition in [6] (at 57.5 µM (top of the series)) was 10.6% (inactive). Moreover, the max response in test [6] (setting [10]) amounted to 3.07%; in [6] (setting [11]), 18.5%.

For the compound `C=CCC1(CC(C)C)C(=O)NC(=O)NC1=O`, the Potency result in test [1] and in test [2] was “inactive” each time.

As to `CCC(C)C(=O)O[C@@H]1C[C@@]2(C)C(c3ccoc3)OC(=O)CC23OC2(C)O[C@@]14[C@@]1(C)C(CC(=O)OC)C5(C)CC1(O)C(O)(C5OC(=O)C1(C)OC1C)C(OC(C)=O)[C@@]34O2` (stereo partly specified), the Potency entry in [7], in test [4] and in test [5] was “inactive” in each case. Also, in test [6] (at 57.5 µM (top of the series)), the activity change, negative = inhibition is 5.34% (inactive). Moreover, the max response in [6] (setting [10]) was -2.48%; in test [6] (setting [11]), 2.6%.

For the compound `CCCCCCC(C)OC(=O)COc1ccc(Cl)cc1Cl` (stereo unspecified), the Potency result in test [4] and in [5] was “inactive” throughout. The activity change, negative = inhibition in [6] (at 57.5 µM (top of the series)) was 1.06% (inactive). In addition, the max response came to 1.5% in [6] (setting [10]) and 2.82% in [6] (setting [11]).

As for `CCOc1ccc(NC(=O)Cn2cc(C(=O)c3ccccc3)c3ccccc32)cc1`, the Potency in [2] was 16.9 µM (active).

For the compound `NC(N)=NN=Cc1c(Cl)cccc1Cl`, the compound was called inactive in test [8] and in test [9]. Further, in [6] (at 25.7 µM (top of the series)), the activity change, negative = inhibition was -2.38% (inactive). In addition, the results for the max response in [6] (setting [10]) and in test [6] (setting [11]) were -4.82% and -7.49%, respectively.

With `CC1(C)C(=O)C=C[C@@]2(C)C1CC(O)[C@]1(C)C2CC[C@@]2(C)C(c3ccoc3)OC(=O)C3O[C@]312` (stereo partly specified), the Potency in test [3] is 3.98 µM (active). In addition, the Potency entry in test [7], in test [4] and in test [5] was “inactive” each time. Also, in [6] (at 57.5 µM (top of the series)), the activity change, negative = inhibition was -4.48% (inactive). The max response is 13.8% in test [6] (setting [10]) and 11.5% in test [6] (setting [11]).
